# Source: PubChem (The Scripps Research Institute Molecular Screening Center)
# SMARCA2 act = SMARCA2 (BRM) function activators, primary screen, cell-based, luminescence, high throughput; MG213 cells, MMTV-luciferase reporter, dexamethasone, overnight; activation, % at 9.1 µM; 370,000 compounds, 1% hits; in the data active means activation above about 7.8%
# ssDAF12 agonist = S. stercoralis DAF-12 nuclear receptor activators, primary screen, cell-based, luminescence, HEK293, GRIP1 co-expression, lit1-tk-luc; Nuclear hormone receptor DAF-12 (Strongyloides stercoralis); HEK293 ssDAF-12/GRIP1 lit1-tk-luc reporter; % of 3 µM dafachronic acid response; activation, % at 6.8 µM; 370,000 compounds, 1% hits; AID 652126, 2013;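 active means activation above the mean over all tested compounds plus 3 SD, cut at about 0.9% in these data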
# hgDAF12 agonist = H. glycines DAF-12 receptor agonists, primary screen, cell-based, luminescence, HEK293, GAL4 fusion, UAS-luciferase. 370,000 compounds, 1.8% hits. Nuclear hormone receptor DAF-12 (Heterodera glycines), GAL4 fusion. activation, % at 6.8 µM. HEK293 GAL4-hgDAF12 UAS-luciferase reporter, agonist luminescence; normalized to butyrate control;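 active means activation above a cutoff set at the mean of all screened compounds plus 3 SD, cut at about 10% in these data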
# hcDAF-12 act = H. contortus DAF-12 nuclear receptor activators, primary screen, cell-based, luminescence, HEK293, lit1-tk-luc reporter. activation, % at 6.8 µM. HEK293 hcDAF-12 lit1-tk-luc reporter; 0% DMSO, 100% Δ7-dafachronic acid. 370,000 compounds, 1.4% hits;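 active means activation above the mean of all tested compounds plus 3 SD, cut at about 5.5% in these data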
# DAX1 inh-1 = DAX1 (NR0B1) inhibitors on StAR promoter, primary screen, cell-based, luminescence, SF-1 (NR5A1), full-length DAX-1. HEK293T StAR-luciferase reporter, SF-1/DAX-1 repression relief. inhibition, % at 6.8 µM. 370,000 compounds, 1.1% hits;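 active means inhibition above the mean over all tested compounds plus 3 SD, cut at about 3.6% in these data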;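 further: higher inhibition means more luminescence from relief of DAX-1 repression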
# DAX1 inh-2 = DAX1 (NR0B1) inhibitors, primary screen, cell-based, HEK293, Gal4-DAX1, luciferase luminescence; HEK293 Gal4-DAX1 luciferase reporter; inhibition, % at 6.75 µM; 340,000 compounds, 0.99% hits; AID 504766, 2011;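 active means inhibition above the mean over all tested compounds plus 3 SD, cut at about 4.2% in these data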;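 further: inhibition shows as a rise in luminescence from relieved DAX1 repression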
# Target sequence (P51843 207-470 limits assumed): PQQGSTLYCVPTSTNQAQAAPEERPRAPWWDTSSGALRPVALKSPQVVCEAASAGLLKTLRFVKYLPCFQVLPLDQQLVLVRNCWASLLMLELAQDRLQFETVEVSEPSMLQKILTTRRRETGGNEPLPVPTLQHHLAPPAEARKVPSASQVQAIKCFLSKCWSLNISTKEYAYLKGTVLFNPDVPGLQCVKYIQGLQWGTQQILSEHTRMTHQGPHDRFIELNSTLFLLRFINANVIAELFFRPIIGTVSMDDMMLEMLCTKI
# SMARCA2 conf = SMARCA2 (BRM) function activators, confirmation, cell-based, luminescence, triplicate | shares compounds with SMARCA2 act | MG213 cells, MMTV-luciferase with dexamethasone, overnight; MG213 cells expressing E1A, Rb sequestered; DMSO wells 0%, reference activator 100% | activation, % at 9.1 µM | 3,500 compounds, 30% hits | AID 652260, 2013;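 active means activation above its plate's cutoff, the mean activation of tested wells plus 3 SD, cut at about 7.9% in these data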
# VP16 Luc act = GAL4-VP16 luciferase reporter activation, counter-screen for SMARCA2 (BRM) activator project, cell-based, pG5luc, luminescence, high throughput; shares compounds with SMARCA2 act; HEK293 GAL4-VP16 pG5luc reporter; scaled: DMSO wells 0%, SAHA wells 100%; activation, % at 9.1 µM; 3,500 compounds, 41% hits; AID 686939, 2013;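 active means activation above the solvent-only control well mean plus 3 SD, averaged across control plates, cut at about 5.2% in these data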
# hgDAF12 ag = H. glycines DAF-12 receptor agonists, confirmation, cell-based, luminescence, HEK293, GAL4-LBD fusion; HEK293 GAL4-hgDAF12 luciferase reporter, agonist mode; percent of butyrate response; 3,300 compounds, 80% hits; AID 743050, 2013; shares compounds with hgDAF12 agonist; activation, % at 6.8 µM;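 active means mean activation over triplicate wells above the hit cutoff derived from the earlier primary screen, cut at about 11% in these data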
# LXRb DAF12 ctr = LXR agonists, Gal4 luciferase reporter, confirmation, counter-screen for hgDAF-12 agonist project, cell-based, luminescence, HEK293, H. glycines campaign; shares compounds with hgDAF12 agonist; 24 h; activation, % at 6.8 µM; 3,300 tested, under 10 active; AID 743051, 2013;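 active means mean activation of the triplicate above a set limit carried over from the primary screen, none filed active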
# Numbers stand for hits; 0 = inactive; - = no result given. A selection: hits, their analogues and other compounds. The true share with any hit is near 4.8%.
SMILES,SMARCA2 act,ssDAF12 agonist,hgDAF12 agonist,hcDAF-12 act,DAX1 inh-1,DAX1 inh-2,SMARCA2 conf,VP16 Luc act,hgDAF12 ag,LXRb DAF12 ctr
Cc1ccc(C2=NNC3(CCOC(C)(C)C3)S2)cc1 (stereo not given),11,1.0,17,11,4.0,0,9.9,0,0,0
O=C(O)c1ccc(/C=C/c2ccc3cccc(O)c3n2)cc1,8.0,0,15,0,0,0,16,6.2,11,0
O=C(Nc1ccccc1)c1ccc(-c2ccc([N+](=O)[O-])cc2)o1,0,0,0,0,0,0,-,-,-,-
COc1ccc(CNC(=O)C(CC(C)C)NC(=O)c2ccccc2C)cc1 (stereo not given),0,0,0,0,0,0,-,-,-,-
O=C(NCc1ccc2c(c1)OCO2)c1ccc2c(c1)S(=O)(=O)c1ccccc1C2=O,0,0,0,0,0,0,-,-,-,-
CCc1nc2ccc(C(=O)NCCCn3ccnc3)cn2c1N(C)Cc1nccs1,0,0,0,0,0,-,-,-,-,-
Cc1ccc(C(C)C)c(OCCCCCN2CCOCC2)c1,0,0,0,0,0,0,-,-,-,-
CCn1nc(C)cc1C(=O)N1CCc2c([nH]c3ccccc23)C1c1cc(F)ccc1F (stereo not given),9.0,0,14,6.2,0,-,0,6.3,13,0
c1ccc(-c2noc(-c3ccccc3-c3ccccc3)n2)cc1,0,0,0,0,0,0,-,-,-,-
Cc1ccc(C(=O)Nc2nnc(SCC(=O)N3CCCc4ccccc43)s2)cc1,9.3,0,14,0,4.2,0,0,8.4,0,0
Cc1ccc(/C=C/c2nnc(-c3cccs3)o2)cc1,11,0,15,0,4.4,0,0,9.0,16,0
CN1CCN(c2ncnc3c2ncn3[C@H]2CN(Cc3cccs3)C[C@@H](CO)O2)CC1,0,0,0,0,0,-,-,-,-,-
CCOc1ccc(OCc2cccc(C(=O)N/N=C/c3cccnc3)c2)cc1,8.5,0,15,0,3.7,0,13,21,19,0
Cc1cc(OCC(=O)N(C)C2CCCCC2)ccc1Cl,10,0,17,0,3.6,0,0,17,0,0
Clc1cccc(-c2nc3ccc(Cl)cn3c2Cc2ccccc2)c1,8.2,0,0,0,0,-,0,0,-,-
COc1ccc(OCc2cccc(C(=O)NN)c2)cc1,13,0,18,0,3.9,0,9.4,16,21,0
COC(=O)C1CCN(C(=O)c2oc3c(Cl)cc(C)cc3c2C)CC1,9.1,0,14,0,0,0,0,11,16,0
CN(CC(=O)Nc1c(Cl)cccc1Cl)C(=O)c1n[nH]c2ccccc12,0,0,0,0,0,0,-,-,-,-
